In PubChem BioAssay (NCI):
About 83,000 compounds went through this panel and 20% of them were active in at least one assay; those are over-represented in the sample as a whole.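 Each cell line was grown in a 96-well plate and treated with one concentration of compound for 48 hours. Values below 10 were considered active.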 A number with no mark means an inactive call. The source made the active and inactive calls.

Assays:
Test in all cases: NCI-60 one-dose screen, 48 h (100 = growth as untreated, 0 = no growth, -100 = all killed)
Settings in all cases: 10 µM unless noted
DU-145 prostate = tested on: DU-145 prostate
K-562 leukemia = tested on: K-562 leukemia
MALME-3M melanoma = tested on: MALME-3M melanoma
MDA-MB-231 breast = tested on: MDA-MB-231 breast
RXF 393 renal = tested on: RXF 393 renal
SF-268 CNS = tested on: SF-268 CNS
SF-295 CNS = tested on: SF-295 CNS
SF-539 CNS = tested on: SF-539 CNS
UACC-257 melanoma = tested on: UACC-257 melanoma
M14 melanoma = tested on: M14 melanoma
HCT-15 colon = tested on: HCT-15 colon
HT29 colon = tested on: HT29 colon
SNB-75 CNS = tested on: SNB-75 CNS
SNB-19 CNS = tested on: SNB-19 CNS
PC-3 prostate = tested on: PC-3 prostate
SK-MEL-5 melanoma = tested on: SK-MEL-5 melanoma
UACC-62 melanoma = tested on: UACC-62 melanoma
LOX IMVI melanoma = tested on: LOX IMVI melanoma
SK-MEL-28 melanoma = tested on: SK-MEL-28 melanoma
U251 CNS = tested on: U251 CNS

Row | SMILES | growth (DU-145 prostate) | growth (K-562 leukemia) | growth (MALME-3M melanoma) | growth (MDA-MB-231 breast) | growth (RXF 393 renal) | growth (SF-268 CNS) | growth (SF-295 CNS) | growth (SF-539 CNS) | growth (UACC-257 melanoma) | growth (M14 melanoma) | growth (HCT-15 colon) | growth (HT29 colon) | growth (SNB-75 CNS) | growth (SNB-19 CNS) | growth (PC-3 prostate) | growth (SK-MEL-5 melanoma) | growth (UACC-62 melanoma) | growth (LOX IMVI melanoma) | growth (SK-MEL-28 melanoma) | growth (U251 CNS)
1 | COc1cccc2c1C(=O)c1c(O)c3c(c(O)c1C2=O)CC(O)(/C(C)=N/NC(=O)CCCCC(=O)N/N=C(\C)C1(O)Cc2c(O)c4c(c(O)c2C(OC2CC(N)C(O)C(C)O2)C1)C(=O)c1c(OC)cccc1C4=O)CC3OC1CC(N)C(O)C(C)O1 (stereo unspecified) | -47.4% [5 µM] (active) | -51.8% [5 µM] (active) | -66.9% [5 µM] (active) | -2.21% [5 µM] (active) | -55.4% [5 µM] (active) | -31.3% [5 µM] (active) | -35.3% [5 µM] (active) | -41.8% [5 µM] (active) | -34.3% [5 µM] (active) | -57.1% [5 µM] (active) | 13.8% [5 µM] | -68.9% [5 µM] (active) | -67.7% [5 µM] (active) | -8.14% [5 µM] (active) | -40.4% [5 µM] (active) | -89% [5 µM] (active) | -93% [5 µM] (active) | 1.34% [5 µM] (active) | -76.5% [5 µM] (active) | –
2 | O=Cc1ccc(O)c2ncccc12 | 41.9% | -23.6% (active) | 19% | 54.2% | 76.6% | 19.1% | 29.2% | 25.1% | 27.9% | 21.4% | 22.9% | 87.7% | 73.9% | 68.1% | 16.6% | 44% | 45.1% | -68.5% (active) | 38.6% | –
3 | CCc1ccccc1-n1c(N)c(C#N)c(-c2ccc(N(C)C)cc2)c(C#N)c1=O | 103% | 89.3% | 91% | 91.3% | 89.6% | 95.6% | 98.3% | 90.2% | 101% | 101% | 97.7% | 101% | 88.3% | 101% | – | 86.5% | 88% | 92.7% | 100% | 91.1%
4 | Cc1ccccc1NC(=O)N/C(N)=N/c1nc(C)c(C)s1 | 11.2% | 9.17% (active) | 57.1% | 50.9% | 0.637% (active) | 59.5% | 8.66% (active) | -26% (active) | 67.8% | 24% | 26.4% | 16.6% | -33.2% (active) | 39.9% | 30.6% | 40.5% | 42.7% | 37.8% | 60.7% | –
5 | CCCCNC(=O)Oc1ccc2c(=O)c3sc4c(=O)c5ccccc5c(=O)c4c3c(=O)c2c1 | -98.5% (active) | -34.3% (active) | -98% (active) | -22.2% (active) | -87.1% (active) | -48.1% (active) | -98.1% (active) | -96.6% (active) | -95.7% (active) | -77.6% (active) | -84% (active) | -41.6% (active) | -98.3% (active) | – | -15.5% (active) | -96.9% (active) | -75% (active) | -72.9% (active) | -73.3% (active) | -73% (active)
6 | CN(C)CCC=C1c2ccccc2C(C)(C)c2ccccc21 | 35.9% | 32.7% | 78.9% | 75% | 66.4% | 95.9% | 67.2% | 61.2% | 24.2% | 11.6% | 83.9% | 30.5% | 79.3% | – | 55.5% | 64.3% | 71.2% | 69.6% | 54.5% | 78.9%
7 | CN(c1ccccc1)c1ccc2c(c1)OCCC21CC1Nc1cnccc1C(=O)O (stereo unspecified) | 88.8% | 41.2% | 67.5% | 72.8% | 76.4% | 60.2% | 44.2% | 52.7% | 77.5% | 81.2% | 27.1% | 75.8% | 67.3% | – | 52.4% | 48.7% | 62% | 34.3% | 69.1% | 43.9%
8 | COc1cc(C2NC(=O)c3ccccc3N2)ccc1OCCCCCOc1c(OC)cc(C2=NOC(c3cc(OC)c(OC)c(OC)c3)C2)cc1OC (stereo unspecified) | 118% | 59.7% | 53.9% | 82.5% | 104% | 67.4% | 24.9% | 83.2% | 44% | 84.3% | 73% | 94.2% | 101% | – | – | -2.4% (active) | 53.3% | 61% | 69.4% | 84.2%
